# Screening data (PubChem)
# Rows were chosen to be rich in hits. Some 21% of all compounds tested hit in one or more screens of this group.
# TDP1 cell noCPT – qHTS for Inhibitors of human tyrosyl-DNA phosphodiesterase 1 (TDP1): qHTS in cells in absence of CPT. DT40 Tdp1-/- hTDP1 cells, no CPT, ATP luminescence, 48 h. Potency, µM (titrated, usually from 46.2 µM), for the others: at the top dose activity change, negative = growth inhibition, hits mostly inhibitors. 420,000 tested, 15% active. AID 686978, 2013; also: potency is read from the fitted curve at half-maximal effect; nearly all actives have a fitted effect of over 55% in size
#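 Cells were dispensed at 400 per well, compounds added by pin tool, plates incubated ≥48 hr at 37 °C, then CellTiter-Glo added for 30 min at room temperature before luminescence reading. Line: DT40 Tdp1-/- complemented with hTDP1; camptothecin omitted.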
# VP16 counter – VP16 counterscreen qHTS for inhibitors of ROR gamma transcriptional activity; Drosophila S2 Gal4-VP16 UAS-luciferase, luminescence, 20 h; Potency, µM (series often up to 53.6 µM), for inactives: top-dose activity, negative = inhibition, actives largely listed as inhibitors; 310,000 tested, 3.5% active;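 also: Gal4-VP16 expression switched on by copper sulfate through the metallothionein promoter; potency is read from the fitted curve at half-maximal effect; nearly all actives have a fitted effect of over 50% in size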
# ELG1 DNA repair – qHTS screen for small molecules that inhibit ELG1-dependent DNA repair in human embryonic kidney (HEK293T) cells expressing luciferase-tagged ELG1 | 330,000 tested, 2.3% active | HEK293T ELG1-luciferase reporter, luminescence, 16 h; DNA damage induced by 5-fluorouridine | Potency, µM (highest dose often 46.1 µM), for inactives: at the top dose activity change, negative = inhibition, most hits filed as inhibitors | AID 504467, 2011; also: potency is read from the fitted curve at half-maximal effect; nearly all actives have a fitted effect of over 55% in size
#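 Luminescence from the luciferase reporter, measured 30 min after ONE-Glo reagent at room temperature, was the read-out. Beforehand, 2,000 cells per well were exposed for 16 hr at 37 °C to 5-fluorouridine together with compound or vehicle.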
# TDP1 cell CPT – qHTS for Inhibitors of human tyrosyl-DNA phosphodiesterase 1 (TDP1): qHTS in cells in presence of CPT | chicken DT40 Tdp1-/-;hTDP1 cells + 20 nM CPT, ATP luminescence, 48 h | Potency, µM (doses to about 46.2 µM), inactives show at the top dose activity change, negative = growth inhibition, most hits filed as inhibitors | 420,000 tested, 12% active | AID 686979, 2013; also: potency is read from the fitted curve at half-maximal effect; nearly all actives have a fitted effect of over 55% in size
#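 Cell growth measured by CellTiter-Glo luminescence after a minimum 48 h, 37 C compound exposure with 20 nM CPT in Tdp1-knockout DT40 cells stably expressing hTDP1, seeded 400/well; qHTS titration format.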
# IL1B secr inh – qHTS for Inhibitors of Inflammasome Signaling: IL-1-beta AlphaLISA Primary Screen; THP-1 LPS/ATP IL-1B secretion, AlphaLISA, 16 h; stronger effect = lower value; activity change, % at 57.5 µM; 360,000 tested, 4.7% active; in the data active = activity change below about -50%; inconclusive = mostly about -30% to -49%
#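 Secreted IL-1B measured by AlphaLISA bead assay after 16 h compound exposure of THP-1 cells; compounds (final up to 57.5 uM) added 1 h before LPS (250 ng/mL) and ATP (1.25 mM) stimulation; lower signal means less secretion.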
# RORgamma inh – qHTS for inhibitors of ROR gamma transcriptional activity; Potency, µM (series often up to 53.6 µM), inactives show top-dose activity change, negative = inhibition, actives largely listed as inhibitors; 310,000 tested, 5.4% active; Nuclear receptor ROR-gamma (Mus musculus), P51450; Drosophila S2 Gal4-RORgamma UAS-luciferase reporter, 20 h; also: potency is read from the fitted curve at half-maximal effect; nearly all actives have a fitted effect of over 60% in size
# Target sequence (P51450 whole entry, looked up, the tested form may be a part): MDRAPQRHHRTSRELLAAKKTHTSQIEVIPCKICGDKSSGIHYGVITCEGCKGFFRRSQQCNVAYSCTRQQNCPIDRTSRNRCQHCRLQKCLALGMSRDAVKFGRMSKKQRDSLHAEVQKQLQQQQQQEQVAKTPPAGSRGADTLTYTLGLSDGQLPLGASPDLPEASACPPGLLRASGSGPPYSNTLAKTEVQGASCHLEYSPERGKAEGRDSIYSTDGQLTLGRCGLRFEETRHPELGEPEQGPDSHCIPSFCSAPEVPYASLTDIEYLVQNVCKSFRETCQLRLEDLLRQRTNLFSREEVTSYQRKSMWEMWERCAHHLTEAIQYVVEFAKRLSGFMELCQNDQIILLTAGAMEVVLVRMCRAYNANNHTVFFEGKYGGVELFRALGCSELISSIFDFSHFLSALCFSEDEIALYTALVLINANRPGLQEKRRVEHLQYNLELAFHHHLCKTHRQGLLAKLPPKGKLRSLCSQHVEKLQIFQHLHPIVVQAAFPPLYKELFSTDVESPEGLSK
#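 Using a luciferase readout, inhibitors were identified by reduced reporter activity in Drosophila cells coexpressing a copper-inducible Gal4–ROR gamma fusion and UAS-driven Photinus luciferase, incubated 20 hr after 700 uM copper sulfate.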
# Starred values were filed as active, the others as inactive; ? = inconclusive; nt = no result shown; [ ] = remark or other dose. Unless noted, calls follow the shape of the dose curve; as a rule, active = well fitted curve in the direction sought with a large enough effect; inconclusive = small, poorly fitted or top-dose-only effect, or another doubt; inactive = no such curve, though single readings can be large; an effect the other way counts as inactive or inconclusive. % is scaled to controls: 0 for no effect and ±100 for the full control effect.
SMILES,TDP1 cell noCPT,VP16 counter,ELG1 DNA repair,TDP1 cell CPT,IL1B secr inh,RORgamma inh
CCc1ccc(CCC(=O)Nc2ncc(Cc3ccccc3Cl)s2)o1,5.8µM*,?,1%,5.2µM*,-1,?
O=C(NNS(=O)(=O)c1ccccc1)c1cccc([N+](=O)[O-])c1,4%,-2%,5%,7%,13,57%[1.91 µM]
CCOC(=O)N1CCC(NC(=O)c2ccc3c(c2)N(Cc2ccc(F)cc2)CCS3)CC1,23µM*,-12%,18µM*,23µM*,-8,23%
Cc1ccccc1Cn1c2ccccc2c2cnn(CC(=O)NCc3cccc(Cl)c3)c(=O)c21,-103%,nt,nt,15µM*,nt,nt
Cc1ccc(NS(=O)(=O)c2ccc3c(c2)CCN3C(=O)CCC(=O)O)cc1Cl,30%,-4%,0%,8%,10,18%
CCOC(=O)C1=C(N)n2c(s/c(=C\c3cccs3)c2=O)=C(C(=O)OCC)C1c1cccs1 (stereo unspecified),6.5µM*,-1%,-2%,4.1µM*,43,-1%
O=C(N/N=C/c1ccc(-n2ccnc2)cc1)c1cccs1,-16%,?,?,?,?,13%
NCC1CCCCC1CC(=O)O (stereo unspecified),-3%,-4%,nt,-16%,nt,6%
CCCCNC(=O)c1nn(-c2ccc(C)cc2)c(=O)c2c1c1ccccc1n2C,2.6µM*,nt,nt,8.2µM*,nt,nt
CC1CCN(C(=O)c2cc3ccccc3o2)CC1,-11%,4%,?,-5%,-14,?
CCCCCCOC(=O)C(C#N)c1nc2ccccc2nc1N1CCN(C)CC1 (stereo unspecified),?,-8%,?,?,-25,15%
CC(=O)c1ccccc1NC(=O)COc1ccc(N(C)S(=O)(=O)c2ccc(C)c(C)c2)cc1,12µM*,nt,?,21µM*,47,nt
C[C@@H]1CN([C@H](C)CO)C(=O)CCCn2nncc2CO[C@@H]1CN(C)C(=O)NC1CCCCC1,0%,nt,nt,-2%,1,nt
CCC(=O)NC(Nc1c(C)n(C)n(-c2ccccc2)c1=O)C(Cl)(Cl)Cl (stereo unspecified),-20%,0%,-1%,-11%,3,-1%
CC(=O)NCCNc1nc2cc(-c3ccccc3C)sc2c(=O)n1C,-26%,nt,nt,?,0,nt
COc1ccc(N2CCN(S(=O)(=O)c3ccc(F)c(C(=O)Nc4ccccc4Cl)c3)CC2)cc1,8.2µM*,nt,nt,7.3µM*,nt,nt
CCCc1cc(=O)oc2cc(OCC(=O)NCCc3c[nH]c4ccc(OC)cc34)ccc12,15µM*,-12%,?,16µM*,-19,?
COc1ccc(C)cc1N1CC(C(=O)OCc2nc(N)nc(Nc3ccccc3C)n2)CC1=O (stereo unspecified),?,nt,11%,-5%,0,nt
Cc1nc2ccccn2c1-c1csc(Nc2cccc(O)c2)n1,1.6µM*,8%,?,0.73µM*,-104*,4%
CC1OC(n2cc(F)c(=O)[nH]c2=O)C(O)C1O (stereo unspecified),3.7µM*,-1%,nt,6.5µM*,nt,-20%
Nc1c(N(CCC2=CCCCC2)C(=O)COc2ccc(F)cc2)c(=O)[nH]c(=O)n1Cc1ccccc1,?,nt,0%,?,?,nt
CC1CCc2c(sc3ncnc(NCCN4CCOCC4)c23)C1 (stereo unspecified),-5%,20%,-3%,9%,-25,-6%
CCOCCCNC(=O)C(c1ccc(C)cc1)N(Cc1ccc2c(c1)OCO2)C(=O)c1ccc(NC(C)=O)cc1 (stereo unspecified),?,nt,nt,15µM*,nt,nt
CSCC[C@H](NC(=O)N1CCn2c1nc1ccccc12)C(=O)N1CCCCC1,-2%,0%,10%,-19%,-1,-35%
CCc1c(C)nc2ncnn2c1N1CCCC(C(=O)NCCc2ccccc2)C1 (stereo unspecified),21µM*,-23%,14%,?,9,?
SMILES,TDP1 cell noCPT,VP16 counter,ELG1 DNA repair,TDP1 cell CPT,IL1B secr inh,RORgamma inh
CC(=O)N(C(C)=O)n1c(/C=C/c2ccc([N+](=O)[O-])cc2)nc2ccccc2c1=O,?,-1%,24%,?,-12,?
O=S(=O)(NC(=NC1CCCC1)C(F)(F)F)c1ccccc1,-8%,-16%,8%,6%,0,2%
COC(=O)c1cnn(-c2ccc(F)cc2F)c1/C=N/NC(N)=S,?,-22%,13µM*,?,10,-83%
Cc1ncc2c(c1CNC(=O)c1ccc3c(c1)OCO3)CCN(C(=O)C1Cc3ccccc3O1)C2 (stereo unspecified),-5%,nt,nt,2%[9.04 µM],nt,nt
O=C(O)CSCC(=O)Nc1ccc(Cl)cc1C(F)(F)F,17%,-1%,2%,2%,36,-3%
CC(Oc1ccc2c3c(c(=O)oc2c1)CCCC3)C(=O)NCCN1CCOCC1 (stereo unspecified),2%,-6%,?,-25%,8,-4%
CC(C)(C)c1ccc(OCC(=O)NNC(=O)CCc2ccccc2)cc1,-10%,-11%,-4%,1%,19,1%
O=C(NNc1nc2ccccc2o1)c1ccccc1,-23%,?,?,-2%,-14,?
O=C(Cc1cccc(NC(=O)C2CCCN(C(=O)CCc3ccccc3)C2)c1)Nc1ccc(C(=O)N2CCCCC2)cc1 (stereo unspecified),23µM*,nt,nt,29µM*,-108*,nt
O=C1CSC(=S)N1,0%,-4%,-5%,-17%,-17,-9%
COc1cc2c(c(OC)c1OC)-c1ccc(N(C)CC(OC)OC)c(=O)cc1[C@@H](NC(C)=O)CC2,0.65µM*,0%,?,1.3µM*,74,-16%
COc1ccc2[nH]c3c(=O)n(CCCC(=O)NC4CCC(C)CC4)c(=S)[nH]c3c2c1 (stereo unspecified),1%,-1%,?,12%,1,-10%
CCOC(=O)c1sc2nc(C)cc(-c3ccccc3)c2c1N,?,-3%,-7%,?,-1,-18%
